From the supplement of paper PMC10849652
Targets with a hit are over-represented here; the source holds about 7,900 in all. About 0.6% of all pairs of compound and target were hits.

What was measured:
Test in all cases: log2 fold change, soluble protein after heating vs DMSO (PISA); higher = thermal stabilisation; K562 cells, 10 uM, 30 min; active = over 0.2 and 3.5 SD of the protein, either way, in both replicates (recomputed)
bafetinib = compound: Cc1ccc(NC(=O)c2ccc(CN3CC[C@H](N(C)C)C3)c(C(F)(F)F)c2)cc1Nc1nccc(-c2cncnc2)n1 [bafetinib]
Procedure, shortened: (§1)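 K562 cells (2×10^6 cells/mL) were treated with 10 μM compound for 30 min, and aliquots were heated for 3 min over 48°C-58°C. Pooled aliquots were extracted in PBS with 0.5% NP-40 at 4°C, and the supernatant after 21,000xg for 90 min was measured by TMTpro 16plex LC-MS/MS with channel sums equalised. Reported thermal stability, relative to control samples and from duplicates, is a log2 fold change.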

[1] = compound: Cc1cccc(CC(=O)N2CCc3c2ccc(-c2cn(C)c4ncnc(N)c24)c3F)n1
Procedure, shortened: as §1

nilotinib = compound: Cc1cn(-c2cc(NC(=O)c3ccc(C)c(Nc4nccc(-c5cccnc5)n4)c3)cc(C(F)(F)F)c2)cn1 [nilotinib]
Procedure, shortened: as §1

[2] = compound: Cc1nc(Nc2n[nH]c3c2CN(C(=O)N[C@H](CN(C)C)c2ccccc2)C3(C)C)c2sccc2n1
Procedure, shortened: as §1

dasatinib = compound: Cc1nc(Nc2ncc(C(=O)Nc3c(C)cccc3Cl)s2)cc(N2CCN(CCO)CC2)n1 [dasatinib]
Procedure, shortened: as §1

[3] = compound: Cc1ncc(-c2ccnc(Nc3ccc(S(C)(=O)=O)cc3)n2)n1C(C)C
Procedure, shortened: as §1

[4] = compound: Cn1cc(-c2ccc3c(c2)CCN3C(=O)Cc2cccc(C(F)(F)F)c2)c2c(N)ncnc21
Procedure, shortened: as §1

[5] = compound: Cn1cc(-c2ccc3nnc(C(F)(F)c4ccc5ncccc5c4)n3n2)cn1
Procedure, shortened: as §1

tipifarnib = compound: Cn1cncc1[C@@](N)(c1ccc(Cl)cc1)c1ccc2c(c1)c(-c1cccc(Cl)c1)cc(=O)n2C [tipifarnib]
Procedure, shortened: as §1

mubritinib = compound: FC(F)(F)c1ccc(/C=C/c2nc(COc3ccc(CCCCn4ccnn4)cc3)co2)cc1 [mubritinib]
Procedure, shortened: as §1

[6] = compound: NC(=O)Nc1cc(-c2cccc(F)c2)sc1C(=O)N[C@H]1CCCNC1
Procedure, shortened: as §1

[7] = compound: NC(=O)c1cnc(N[C@@H]2CCCC[C@@H]2N)nc1Nc1cccc(-n2nccn2)c1
Procedure, shortened: as §1

[8] = compound: NC1(c2ccc(-c3nc4ccn5c(=O)[nH]nc5c4cc3-c3ccccc3)cc2)CCC1
Procedure, shortened: as §1

[9] = compound: NCC(=O)Nc1ccc(-n2nc(C(F)(F)F)cc2-c2ccc3c(ccc4ccccc43)c2)cc1
Procedure, shortened: as §1

entinostat = compound: Nc1ccccc1NC(=O)c1ccc(CNC(=O)OCc2cccnc2)cc1 [entinostat]
Procedure, shortened: as §1

vorinostat = compound: O=C(CCCCCCC(=O)Nc1ccccc1)NO [vorinostat]
Procedure, shortened: as §1

citarinostat = compound: O=C(CCCCCCNC(=O)c1cnc(N(c2ccccc2)c2ccccc2Cl)nc1)NO [citarinostat]
Procedure, shortened: as §1

silmitasertib = compound: O=C(O)c1ccc2c(c1)nc(Nc1cccc(Cl)c1)c1ccncc12 [silmitasertib]
Procedure, shortened: as §1

[10] = compound: c1cc(OCCN2CCCCC2)cc(-c2n[nH]c3ccc(-c4nnc[nH]4)cc23)c1
Procedure, shortened: as §1

[11] = compound: O=C1NC(=O)C(c2cnc3ccccn23)=C1c1cn2c3c(cc(F)cc13)CN(C(=O)N1CCCCC1)CC2
Procedure, shortened: as §1

UniProt Q8NEZ4, sequence (Q8NEZ4 whole entry, looked up): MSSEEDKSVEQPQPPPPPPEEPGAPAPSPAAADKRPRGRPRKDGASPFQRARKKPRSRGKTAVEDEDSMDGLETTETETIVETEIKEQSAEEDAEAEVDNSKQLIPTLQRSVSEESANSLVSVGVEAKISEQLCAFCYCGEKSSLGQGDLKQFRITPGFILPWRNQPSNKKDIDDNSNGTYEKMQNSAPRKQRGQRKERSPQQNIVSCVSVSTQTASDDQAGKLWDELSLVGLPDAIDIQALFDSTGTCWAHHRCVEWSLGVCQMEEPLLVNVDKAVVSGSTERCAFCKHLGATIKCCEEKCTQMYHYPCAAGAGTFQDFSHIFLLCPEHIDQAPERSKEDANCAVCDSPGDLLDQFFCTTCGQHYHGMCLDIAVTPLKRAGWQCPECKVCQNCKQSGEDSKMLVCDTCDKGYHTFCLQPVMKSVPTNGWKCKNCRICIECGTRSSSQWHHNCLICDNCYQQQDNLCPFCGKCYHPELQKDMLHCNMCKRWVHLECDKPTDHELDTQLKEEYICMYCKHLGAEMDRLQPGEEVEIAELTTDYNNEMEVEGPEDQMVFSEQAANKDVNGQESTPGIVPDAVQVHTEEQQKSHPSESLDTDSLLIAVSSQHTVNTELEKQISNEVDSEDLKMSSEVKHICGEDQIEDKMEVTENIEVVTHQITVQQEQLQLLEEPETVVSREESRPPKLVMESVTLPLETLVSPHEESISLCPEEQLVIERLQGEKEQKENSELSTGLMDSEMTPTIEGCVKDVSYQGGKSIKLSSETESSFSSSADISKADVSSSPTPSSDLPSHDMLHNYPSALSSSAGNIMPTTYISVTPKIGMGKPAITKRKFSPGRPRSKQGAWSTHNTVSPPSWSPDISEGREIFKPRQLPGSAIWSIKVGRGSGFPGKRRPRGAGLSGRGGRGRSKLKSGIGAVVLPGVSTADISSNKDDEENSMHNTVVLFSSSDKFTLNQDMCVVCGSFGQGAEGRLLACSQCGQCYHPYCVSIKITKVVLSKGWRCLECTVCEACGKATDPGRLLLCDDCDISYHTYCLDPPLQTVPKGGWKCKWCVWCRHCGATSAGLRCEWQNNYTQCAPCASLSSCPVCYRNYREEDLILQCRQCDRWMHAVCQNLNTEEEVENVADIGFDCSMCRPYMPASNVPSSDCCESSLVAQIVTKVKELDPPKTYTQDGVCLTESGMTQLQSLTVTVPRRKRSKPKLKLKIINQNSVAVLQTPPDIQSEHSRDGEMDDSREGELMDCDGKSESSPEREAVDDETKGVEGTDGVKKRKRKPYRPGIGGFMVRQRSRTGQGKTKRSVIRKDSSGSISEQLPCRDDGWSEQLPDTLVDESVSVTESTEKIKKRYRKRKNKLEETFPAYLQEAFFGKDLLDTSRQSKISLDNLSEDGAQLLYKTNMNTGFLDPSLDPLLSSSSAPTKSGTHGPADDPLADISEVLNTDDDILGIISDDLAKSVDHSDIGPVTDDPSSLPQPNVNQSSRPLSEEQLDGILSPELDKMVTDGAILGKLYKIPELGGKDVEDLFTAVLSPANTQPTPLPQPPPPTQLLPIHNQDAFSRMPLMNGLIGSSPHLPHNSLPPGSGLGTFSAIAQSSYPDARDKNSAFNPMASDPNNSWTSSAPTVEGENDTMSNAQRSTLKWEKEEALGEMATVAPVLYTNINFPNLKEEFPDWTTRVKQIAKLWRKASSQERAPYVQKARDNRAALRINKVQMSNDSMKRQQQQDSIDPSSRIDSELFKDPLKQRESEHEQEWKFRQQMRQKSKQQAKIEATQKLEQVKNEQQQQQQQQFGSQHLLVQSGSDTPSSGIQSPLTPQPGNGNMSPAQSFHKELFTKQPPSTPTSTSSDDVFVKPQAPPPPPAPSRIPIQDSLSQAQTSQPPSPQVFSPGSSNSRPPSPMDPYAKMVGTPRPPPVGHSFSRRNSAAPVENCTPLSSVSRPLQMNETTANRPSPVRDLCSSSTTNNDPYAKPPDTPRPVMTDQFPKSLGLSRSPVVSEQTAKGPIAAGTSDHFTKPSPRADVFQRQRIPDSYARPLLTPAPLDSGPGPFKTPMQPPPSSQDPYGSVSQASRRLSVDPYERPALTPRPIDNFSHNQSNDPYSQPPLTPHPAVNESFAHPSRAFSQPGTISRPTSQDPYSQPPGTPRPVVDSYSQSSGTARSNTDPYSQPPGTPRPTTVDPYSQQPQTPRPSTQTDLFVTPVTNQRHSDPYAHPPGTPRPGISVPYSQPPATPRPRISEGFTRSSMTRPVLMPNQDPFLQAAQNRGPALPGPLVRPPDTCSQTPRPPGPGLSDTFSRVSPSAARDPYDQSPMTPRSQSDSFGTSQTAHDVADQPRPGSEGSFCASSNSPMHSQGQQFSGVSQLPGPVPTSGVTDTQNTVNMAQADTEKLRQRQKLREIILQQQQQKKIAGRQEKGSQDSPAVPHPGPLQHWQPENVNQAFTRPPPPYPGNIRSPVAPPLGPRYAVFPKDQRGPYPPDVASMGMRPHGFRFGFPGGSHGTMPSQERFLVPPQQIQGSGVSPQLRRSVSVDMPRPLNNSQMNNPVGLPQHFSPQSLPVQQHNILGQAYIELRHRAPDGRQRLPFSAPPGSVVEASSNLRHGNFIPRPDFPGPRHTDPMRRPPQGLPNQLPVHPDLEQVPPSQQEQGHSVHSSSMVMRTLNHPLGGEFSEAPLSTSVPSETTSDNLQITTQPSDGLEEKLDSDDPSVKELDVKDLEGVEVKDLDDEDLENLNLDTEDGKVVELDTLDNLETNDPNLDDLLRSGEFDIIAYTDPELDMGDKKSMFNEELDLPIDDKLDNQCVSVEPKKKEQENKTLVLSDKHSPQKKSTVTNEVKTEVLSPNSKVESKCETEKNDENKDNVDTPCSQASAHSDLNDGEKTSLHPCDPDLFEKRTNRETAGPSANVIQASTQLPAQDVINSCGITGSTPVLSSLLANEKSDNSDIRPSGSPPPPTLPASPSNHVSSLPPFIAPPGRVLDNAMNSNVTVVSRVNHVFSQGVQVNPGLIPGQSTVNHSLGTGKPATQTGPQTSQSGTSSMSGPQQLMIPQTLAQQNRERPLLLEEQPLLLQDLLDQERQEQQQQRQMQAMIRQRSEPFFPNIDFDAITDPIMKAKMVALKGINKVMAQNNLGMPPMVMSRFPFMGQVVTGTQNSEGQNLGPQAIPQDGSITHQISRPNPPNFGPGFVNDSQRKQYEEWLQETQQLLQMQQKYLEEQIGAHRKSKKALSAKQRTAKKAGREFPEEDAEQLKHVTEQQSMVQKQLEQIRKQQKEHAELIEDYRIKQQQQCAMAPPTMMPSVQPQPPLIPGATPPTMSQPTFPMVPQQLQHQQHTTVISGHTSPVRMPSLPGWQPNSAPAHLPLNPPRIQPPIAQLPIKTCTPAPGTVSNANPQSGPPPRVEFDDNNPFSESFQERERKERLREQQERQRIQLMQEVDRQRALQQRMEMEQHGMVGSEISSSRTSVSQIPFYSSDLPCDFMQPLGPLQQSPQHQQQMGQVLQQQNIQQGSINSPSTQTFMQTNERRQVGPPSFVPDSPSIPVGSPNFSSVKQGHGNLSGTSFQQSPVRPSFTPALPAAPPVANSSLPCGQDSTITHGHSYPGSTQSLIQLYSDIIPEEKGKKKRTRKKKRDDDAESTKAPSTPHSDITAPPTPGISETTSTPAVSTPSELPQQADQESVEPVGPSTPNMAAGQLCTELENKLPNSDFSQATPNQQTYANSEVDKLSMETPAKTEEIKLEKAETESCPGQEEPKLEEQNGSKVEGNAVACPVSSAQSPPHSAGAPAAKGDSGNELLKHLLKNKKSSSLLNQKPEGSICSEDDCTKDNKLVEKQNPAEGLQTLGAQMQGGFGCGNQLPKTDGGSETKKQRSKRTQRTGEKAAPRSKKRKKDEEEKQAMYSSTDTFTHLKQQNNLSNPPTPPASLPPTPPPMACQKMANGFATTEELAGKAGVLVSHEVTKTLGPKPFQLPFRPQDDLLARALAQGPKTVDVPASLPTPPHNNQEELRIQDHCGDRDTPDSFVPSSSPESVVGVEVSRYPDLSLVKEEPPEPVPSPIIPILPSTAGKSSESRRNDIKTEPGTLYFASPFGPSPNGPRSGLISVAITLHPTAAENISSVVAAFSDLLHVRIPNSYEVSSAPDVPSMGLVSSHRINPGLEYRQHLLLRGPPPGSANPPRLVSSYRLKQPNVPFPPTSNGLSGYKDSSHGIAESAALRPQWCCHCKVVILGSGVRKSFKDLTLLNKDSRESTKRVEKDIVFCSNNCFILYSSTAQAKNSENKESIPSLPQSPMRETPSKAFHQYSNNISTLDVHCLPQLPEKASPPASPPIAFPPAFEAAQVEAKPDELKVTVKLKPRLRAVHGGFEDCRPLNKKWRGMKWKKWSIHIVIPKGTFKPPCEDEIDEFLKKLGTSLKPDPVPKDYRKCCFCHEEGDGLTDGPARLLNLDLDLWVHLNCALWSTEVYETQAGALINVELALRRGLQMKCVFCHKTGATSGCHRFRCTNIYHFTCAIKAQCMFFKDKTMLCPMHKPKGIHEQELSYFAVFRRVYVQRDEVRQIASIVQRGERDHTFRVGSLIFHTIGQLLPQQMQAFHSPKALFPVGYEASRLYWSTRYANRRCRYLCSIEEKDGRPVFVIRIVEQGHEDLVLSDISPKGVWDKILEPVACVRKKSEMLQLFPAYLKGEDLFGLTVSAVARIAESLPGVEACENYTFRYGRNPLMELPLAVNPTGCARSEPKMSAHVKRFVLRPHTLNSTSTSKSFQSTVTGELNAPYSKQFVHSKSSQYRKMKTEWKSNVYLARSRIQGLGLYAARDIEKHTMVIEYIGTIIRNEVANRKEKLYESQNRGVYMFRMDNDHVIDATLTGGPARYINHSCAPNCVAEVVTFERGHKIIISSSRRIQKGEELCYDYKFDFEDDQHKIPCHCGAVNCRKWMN

Row | Target | log2 fold change (bafetinib) | log2 fold change [1] | log2 fold change (nilotinib) | log2 fold change [2] | log2 fold change (dasatinib) | log2 fold change [3] | log2 fold change [4] | log2 fold change [5] | log2 fold change (tipifarnib) | log2 fold change (mubritinib) | log2 fold change [6] | log2 fold change [7] | log2 fold change [8] | log2 fold change [9] | log2 fold change (entinostat) | log2 fold change (vorinostat) | log2 fold change (citarinostat) | log2 fold change (silmitasertib) | log2 fold change [10] | log2 fold change [11]
1 | MED25 isoform 3 (UniProt Q71SY5) | 0.09 (inactive) | 0.217 (inactive) | -0.013 (inactive) | 0.003 (inactive) | -0.049 (inactive) | -0.09 (inactive) | -0.071 (inactive) | 0.076 (inactive) | 0.054 (inactive) | -0.308 (inactive) | -0.016 (inactive) | -0.021 (inactive) | -0.591 (active) | 0.064 (inactive) | 0.065 (inactive) | -0.349 (inactive) | 0.052 (inactive) | 0.174 (inactive) | -0.148 (inactive) | –
2 | IGFBP2 (UniProt P18065) | -0.512 (inactive) | 0.026 (inactive) | -0.034 (inactive) | 0.142 (inactive) | -0.1 (inactive) | 0.17 (inactive) | 0.17 (inactive) | -0.095 (inactive) | -0.1 (inactive) | -0.135 (inactive) | 0.026 (inactive) | -0.043 (inactive) | -0.242 (inactive) | -0.037 (inactive) | 0.04 (inactive) | 0.351 (inactive) | -0.068 (inactive) | 0.267 (inactive) | 0.064 (inactive) | -0.143 (inactive)
3 | KLC2 (UniProt Q9H0B6) | 0.013 (inactive) | 0.018 (inactive) | -0.049 (inactive) | -0.388 (active) | -0.07 (inactive) | 0.025 (inactive) | 0.05 (inactive) | 0.046 (inactive) | 0.031 (inactive) | 0.009 (inactive) | -0.149 (inactive) | -0.084 (inactive) | -0.134 (inactive) | -0.044 (inactive) | 0.031 (inactive) | 0.044 (inactive) | 0.061 (inactive) | 0.063 (inactive) | -0.082 (inactive) | 0.007 (inactive)
4 | KIFBP (UniProt Q96EK5) | 0.006 (inactive) | 0.094 (inactive) | -0.162 (inactive) | -0.079 (inactive) | -0.114 (inactive) | -0.004 (inactive) | -0.084 (inactive) | -0.046 (inactive) | -0.063 (inactive) | -0.078 (inactive) | 0.002 (inactive) | -0.166 (inactive) | -0.117 (inactive) | -0.091 (inactive) | 0.059 (inactive) | 0.088 (inactive) | 0.043 (inactive) | -0.02 (inactive) | -0.056 (inactive) | 0.024 (inactive)
5 | MAP2K1 (UniProt Q02750) | -0.026 (inactive) | -0.039 (inactive) | -0.015 (inactive) | -0.052 (inactive) | -0.063 (inactive) | 0.008 (inactive) | 0.023 (inactive) | 0.021 (inactive) | -0.024 (inactive) | 0.015 (inactive) | -0.028 (inactive) | -0.062 (inactive) | -0.011 (inactive) | -0.027 (inactive) | -0.004 (inactive) | 0.035 (inactive) | 0.022 (inactive) | -0.064 (inactive) | -0.035 (inactive) | -0.061 (inactive)
6 | INTS7 (UniProt Q9NVH2) | 0.02 (inactive) | 0.033 (inactive) | -0.054 (inactive) | -0.025 (inactive) | -0.109 (inactive) | 0.114 (inactive) | -0.021 (inactive) | 0.017 (inactive) | -0.132 (inactive) | -0.123 (inactive) | -0.076 (inactive) | 0.037 (inactive) | 0.001 (inactive) | -0.045 (inactive) | -0.095 (inactive) | 0.049 (inactive) | -0.007 (inactive) | 0.055 (inactive) | 0.01 (inactive) | 0.092 (inactive)
7 | MGRN1 isoform 2 (UniProt O60291) | -0.07 (inactive) | -0.227 (inactive) | – | – | – | – | -0.149 (inactive) | 0.027 (inactive) | 0.2 (inactive) | – | – | 0.11 (inactive) | – | – | – | -0.024 (inactive) | – | – | – | –
8 | KMT2C isoform 3 (UniProt Q8NEZ4) | -0.209 (inactive) | -0.041 (inactive) | -0.049 (inactive) | -0.093 (inactive) | 0.043 (inactive) | 0.001 (inactive) | 0.094 (inactive) | -0.215 (inactive) | – | 0.083 (inactive) | -0.021 (inactive) | 0.046 (inactive) | -0.756 (active) | -0.006 (inactive) | -0.03 (inactive) | 0.19 (inactive) | 0.104 (inactive) | -0.052 (inactive) | -0.076 (inactive) | -0.094 (inactive)
9 | MAP4K5 (UniProt Q9Y4K4) | -0.064 (inactive) | -0.001 (inactive) | 0.136 (inactive) | -0.093 (inactive) | – | -0.116 (inactive) | -0.125 (inactive) | 0.019 (inactive) | -0.146 (inactive) | 0.022 (inactive) | 0.217 (inactive) | 0 (inactive) | -0.002 (inactive) | -0.097 (inactive) | -0.012 (inactive) | 0.074 (inactive) | 0.02 (inactive) | -0.09 (inactive) | 0.026 (inactive) | 0.073 (inactive)
